# From PubChem BioAssay AID1910 (Broad Institute, 2009)
# The whole screen tested about 300,000 compounds, of which about 950 (0.32%) were called active. The full list was thinned out, with actives kept by preference. Unmarked numbers belong to inactive results.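 The calls were made as follows: active = mean activation of at least 10% of the iron chelator positive control signal, with at least half of replicates also reaching 10%; inconclusive = mean and replicate majority disagree about reaching 10%; inactive = mean and most replicates under 10%.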
# Assay: HIF pathway transcriptional activators, primary screen, cell-based, U2OS HRE-luciferase, luminescence (AID 1910)
# Conditions: U2OS HRE-luciferase reporter, hits give high values, screened at 7.5 µM (by protocol), normalized: DMSO 0%, desferrioxamine 100%
row,Structure (SMILES),activation
1,CC(=O)Nc1ccc(Nc2c3ccccc3nc3ccccc23)cc1,7.58%
2,COc1ccccc1CCNC(=O)C(=O)NCCC1CCCCN1S(=O)(=O)c1cccs1 (stereo not given),0.0341%
3,COc1cc(OC)cc(C(=O)NNC(=O)CNC(=O)c2ccc(Br)o2)c1,0.191%
4,COc1ccc(-n2c(C)csc2=S)cc1,14.5% (active)
5,Cc1cccc(CCNC(=O)Cn2ncc3c([nH]c4ccc(C)cc43)c2=O)c1,67.3% (active)
6,COc1cccc(/C=N/Nc2cc(C)nc(-c3ccccc3O)n2)c1O,0.0705%
7,NS(=O)(=O)c1cc(C(=O)OCC(=O)NNC(=O)c2ccccc2)ccc1Cl,0.0895%
8,O=C(NCCCN1CCOCC1)c1cc(-c2ccccc2F)no1,10.1% (active)
9,O=C(Nc1ccc(S(=O)(=O)Nc2ncccn2)cc1)c1cncc(Br)c1,-1.84%
10,COc1cc(CN2CCC(C(N)=O)CC2)ccc1OCc1ccccc1,5.51%
11,CCN(CCO)C(=S)Nc1cc(C(=O)OC)ccc1C(=O)OC,-0.0671%
12,O=C(NCc1ccc(Cl)cc1)C(=O)NCC1CCCN1S(=O)(=O)c1cccs1 (stereo not given),-0.199%
13,N#Cc1cccc(Nc2c3c(nc4ccccc24)CCCC3)c1,-0.204%
14,Cc1cc(C)nc(-n2ncc3c2CC(c2ccc(C(C)C)cc2)CC3=O)n1 (stereo not given),0.0559%
15,Cc1ccc(SCc2c(C(=O)N/N=C/C3CC=CCC3)nnn2-c2nonc2N)cc1 (stereo not given),0.655%
16,Oc1ccc(/C=N/Nc2nc(-c3ccccc3F)nc3ccccc23)c(O)c1,0.0261%
17,Cc1ccc(OCc2cc(C(=O)N(C)CCc3ccccc3)no2)cc1C,4.07%
18,Cc1ccc(/C=N/NC(=O)CSc2ccccn2)o1,-0.331%
19,COc1cccc(-c2ccc(C#N)c(SCC(=O)NCCc3ccc(Cl)cc3)n2)c1,-0.149%
20,Cc1ccc(C(=O)Nc2nnc(C3=COCCO3)o2)cc1C,0.0306%

row,Structure (SMILES),activation
1,CC(C)C(O)C1CCN(Cc2nc(Cc3ccccc3Cl)no2)CC1 (stereo not given),0.0858%
2,CC1CCc2[nH]c3ccc(C(=O)N(C)CC(=O)Nc4cccc(F)c4)cc3c2C1 (stereo not given),0.749%
3,Cc1ccc(C(C)NC(=O)Cn2nc(C)c([N+](=O)[O-])c2C)cc1 (stereo not given),-0.456%
4,COc1ccc(-c2cc(C(F)(F)F)nc(S(C)(=O)=O)n2)cc1OC,18.9% (active)
5,Nc1nonc1-n1nnc(C(=O)N/N=C/c2cc(Br)ccc2O)c1CSC1=NCCS1,20.7% (active)
6,COc1ccccc1NC(=O)C1CCN(C(=O)c2ccc(C(C)(C)C)cc2)CC1,24.7% (active)
7,CC(=O)c1ccc(NC(=O)C2CCCN2S(=O)(=O)c2cccs2)cc1 (stereo not given),-0.0783%
8,O=C(NC1CCCC1)c1cc(-c2ccccc2)on1,25.3% (active)
9,CC1C(=O)N2CCCc3cc(S(=O)(=O)NCc4ccc(F)cc4)cc1c32 (stereo not given),2.62%
10,CCOc1ccccc1NS(=O)(=O)c1cc2c3c(c1)C(C)C(=O)N3CCC2 (stereo not given),-0.238%
11,Cc1ccc(NC(=O)COC(=O)CNC(=O)c2ccc(Cl)cc2Cl)cc1S(=O)(=O)N1CCOCC1,-0.357%
12,COc1ccc(/C=C(\C#N)C(=O)OCC(=O)N(C)C2CCS(=O)(=O)C2)cc1 (stereo not given),-41.3%
13,CC(=O)N1CCc2c(sc(NC(=O)CCS(=O)(=O)c3ccc(C)cc3)c2C(N)=O)C1,-0.0953%
14,CCOc1ccc(C(C)=O)cc1COC(=O)CNC(=O)c1cccs1,0.00171%
15,CCc1nnc(NS(=O)(=O)c2ccc(NC(=O)c3cccc(OC(F)(F)C(F)F)c3)cc2)s1,-0.386%
16,COc1cccc(N2CC(C(=O)NCc3n[nH]c(=O)c4ccccc34)CC2=O)c1 (stereo not given),3.45%
17,Nn1c(SCC(=O)NC2CCCC2)nnc1-c1ccccc1F,-0.0397%
18,CN(C)CCCNC(=S)N1CCC(c2nc3ccccc3[nH]2)CC1,0.0482%
19,COc1cc(NC(=O)C2CC(c3ccccc3O)=NO2)c(OC)cc1Cl (stereo not given),-1.02%
20,O=C(Nc1ncccc1O)c1ccc(S(=O)(=O)N2CCCCCC2)cc1,3.25%

row,Structure (SMILES),activation
1,N#CCN(C(=O)COC(=O)C1CC2CCCC(C1)C2=O)c1ccccc1 (stereo not given),-0.0724%
2,Cc1ccc(C(=O)O)cc1NC(=O)c1ccc(Cn2nc(C)c(Cl)c2C)o1,-0.0752%
3,COc1cc([N+](=O)[O-])cc([N+](=O)[O-])c1NC(=O)N1CCOCC1,-0.133%
4,COc1ccc(C#Cc2c(-c3ccc(OC)cc3)oc3ccc(-c4ccc5c(c4)OCO5)cc23)cc1,2.6%
5,CCCCn1c(N)c(N(CC(C)C)C(=O)C2CSC3(C)CCC(=O)N23)c(=O)[nH]c1=O (stereo not given),0.199%
6,COc1ccccc1C1=CC(=O)CCC1,0.17%
7,CC(CN1CCCCC1)OC(=O)c1ccccc1Cl (stereo not given),-0.0657%
8,O=C(CCNC(=O)c1ccc(Br)cc1)NCCCc1ccccc1,0.558%
9,CCOc1ccccc1OCC(=O)Nc1ccccc1C(=O)NC1CC1,0.735%
10,CC(=O)NCCC(=O)Nc1cc(S(=O)(=O)N2CCOCC2)ccc1N1CCOCC1,158% (active)
11,COc1ccc(O)c(/C=N/N=C/c2cccc([N+](=O)[O-])c2)c1,-2.34%
12,N#CCC(=O)N/N=C/c1ccc(SCC(=O)Nc2ccccc2)o1,105% (active)
13,CC(NC(=O)c1ccccc1SCC(=O)N1CCCC1)c1ccccc1 (stereo not given),-0.504%
14,Cc1ccc2nnn(Cc3cccc(C(C)(C)C)c3O)c2c1,-0.574%
15,Cc1onc(-c2ccccc2Cl)c1C(=O)OCc1nnc(-c2ccccc2)o1,0.814%
16,COc1ccc(NC(=O)c2cccc(NC(=O)c3ccco3)c2)c(OC)c1,10.1% (active)
17,CCS(=O)(=O)Nc1cc(C(=O)OC)ccc1C(=O)OC,-0.124%
18,C1CC1Cc1noc(CN2CCN(CC3CC3)CC2)n1,75.3% (active)
19,CC1CN/C(=C\C(=O)c2ccc(Br)cc2)C(=O)N1 (stereo not given),71.1% (active)
20,N#CCCN(C(=O)COC(=O)C1CCN(c2ccc(C(F)(F)F)cn2)CC1)c1ccc(F)cc1,0.186%
